Test results from the supplement of paper PMC6897291.

Key:
U-2932 [1] = experiment: growth inhibition by drug alone (1 - RLU/untreated control) (fraction); higher = stronger inhibition; settings: 177Lu-lilotomab satetraxetan 0 ug/ml
How it was run: (§1)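 With or without 18 h pretreatment by a radiolabelled anti-CD37 antibody conjugate (~600 MBq/mg; 0.5 µg/ml RIVA, 1 µg/ml U-2932), RIVA and U-2932 cells were washed and plated at 3,000 cells/well. Pre-printed compound doses were 10/100 nM for RIVA and 10/1,000 nM for U-2932. Growth inhibition uses RealTime-Glo RLU relative to the untreated no-drug wells. The calculation is 1 − RLU/mean of 48 such wells per plate, with reads daily from day 3 after 1 h at 37°C.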

RIVA [2] = experiment: as above; settings: 177Lu-lilotomab satetraxetan 0 ug/ml
How it was run: as §1

U-2932 [3] = experiment: growth inhibition by drug plus 177Lu-lilotomab satetraxetan (1 - RLU/untreated control) (fraction); higher = stronger inhibition; settings: 177Lu-lilotomab satetraxetan 1 ug/ml
How it was run: as §1

RIVA [4] = experiment: as above; settings: 177Lu-lilotomab satetraxetan 0.5 ug/ml
How it was run: as §1

SMILES | growth inhibition by drug alone (U-2932 [1]; 10 nM, time (day): 3) | growth inhibition by drug alone (U-2932 [1]; 10 nM, time (day): 4) | growth inhibition by drug alone (U-2932 [1]; 10 nM, time (day): 5) | growth inhibition by drug alone (U-2932 [1]; 10 nM, time (day): 6) | growth inhibition by drug alone (U-2932 [1]; 1000 nM, time (day): 3) | growth inhibition by drug alone (U-2932 [1]; 1000 nM, time (day): 4) | growth inhibition by drug alone (U-2932 [1]; 1000 nM, time (day): 5) | growth inhibition by drug alone (U-2932 [1]; 1000 nM, time (day): 6) | growth inhibition by drug alone (RIVA [2]; 10 nM, time (day): 3) | growth inhibition by drug alone (RIVA [2]; 10 nM, time (day): 4) | growth inhibition by drug alone (RIVA [2]; 10 nM, time (day): 5) | growth inhibition by drug alone (RIVA [2]; 10 nM, time (day): 6) | growth inhibition by drug alone (RIVA [2]; 100 nM, time (day): 3) | growth inhibition by drug alone (RIVA [2]; 100 nM, time (day): 4) | growth inhibition by drug alone (RIVA [2]; 100 nM, time (day): 5) | growth inhibition by drug alone (RIVA [2]; 100 nM, time (day): 6) | growth inhibition by drug plus 177Lu-lilotomab satetraxetan (U-2932 [3]; 10 nM, time (day): 3) | growth inhibition by drug plus 177Lu-lilotomab satetraxetan (U-2932 [3]; 10 nM, time (day): 4) | growth inhibition by drug plus 177Lu-lilotomab satetraxetan (U-2932 [3]; 10 nM, time (day): 5) | growth inhibition by drug plus 177Lu-lilotomab satetraxetan (U-2932 [3]; 10 nM, time (day): 6) | growth inhibition by drug plus 177Lu-lilotomab satetraxetan (U-2932 [3]; 1000 nM, time (day): 3) | growth inhibition by drug plus 177Lu-lilotomab satetraxetan (U-2932 [3]; 1000 nM, time (day): 4) | growth inhibition by drug plus 177Lu-lilotomab satetraxetan (U-2932 [3]; 1000 nM, time (day): 5) | growth inhibition by drug plus 177Lu-lilotomab satetraxetan (U-2932 [3]; 1000 nM, time (day): 6) | growth inhibition by drug plus 177Lu-lilotomab satetraxetan (RIVA [4]; 10 nM, time (day): 3) | growth inhibition by drug plus 177Lu-lilotomab satetraxetan (RIVA [4]; 10 nM, time (day): 4) | growth inhibition by drug plus 177Lu-lilotomab satetraxetan (RIVA [4]; 10 nM, time (day): 5) | growth inhibition by drug plus 177Lu-lilotomab satetraxetan (RIVA [4]; 10 nM, time (day): 6) | growth inhibition by drug plus 177Lu-lilotomab satetraxetan (RIVA [4]; 100 nM, time (day): 3) | growth inhibition by drug plus 177Lu-lilotomab satetraxetan (RIVA [4]; 100 nM, time (day): 4) | growth inhibition by drug plus 177Lu-lilotomab satetraxetan (RIVA [4]; 100 nM, time (day): 5) | growth inhibition by drug plus 177Lu-lilotomab satetraxetan (RIVA [4]; 100 nM, time (day): 6)
COc1cc(Nc2ncc(F)c(Nc3ccc4c(n3)N(COP(=O)(O)O)C(=O)C(C)(C)O4)n2)cc(OC)c1OC | -0.000834 | -0.000602 | 0.00162 | 0.0946 | 0.00804 | -0.00449 | -0.047 | -0.0248 | -0.112 | -0.134 | -0.185 | -0.286 | -0.0605 | -0.0606 | -0.107 | -0.168 | 0.0179 | 0.0218 | 0.0539 | 0.209 | -0.0117 | 0.00967 | 0.0277 | 0.162 | 0.382 | 0.517 | 0.542 | 0.553 | 0.413 | 0.448 | 0.452 | 0.437
O=C(Nc1cccc(Cl)c1)Nc1ncc(CCNc2ncnc3ccsc23)s1 | 0.0932 | 0.0546 | 0.111 | 0.319 | 0.16 | 0.209 | 0.218 | 0.355 | 0.0836 | 0.115 | 0.215 | 0.331 | 0.0102 | 0.0483 | 0.135 | 0.239 | 0.0766 | 0.0714 | 0.202 | 0.505 | 0.201 | 0.317 | 0.351 | 0.495 | 0.463 | 0.543 | 0.579 | 0.666 | 0.389 | 0.481 | 0.511 | 0.596
COc1cc2c(N3CCN(C(=O)Nc4ccc(OC(C)C)cc4)CC3)ncnc2cc1OCCCN1CCCCC1 [Tandutinib (MLN518)] | -0.0695 | -0.0613 | -0.013 | 0.108 | -0.0914 | -0.0805 | -0.0691 | -0.0707 | -0.157 | -0.175 | -0.185 | -0.222 | -0.102 | -0.12 | -0.163 | -0.231 | -0.106 | -0.0661 | -0.0234 | 0.112 | -0.163 | -0.112 | -0.0614 | 0.0615 | 0.419 | 0.516 | 0.54 | 0.542 | 0.365 | 0.403 | 0.407 | 0.387
CC(C)n1c(/C=C/C(O)CC(O)CC(=O)O)c(-c2ccc(F)cc2)c2ccccc21 (centres undefined) [Fluvastatin sodium (Lescol)] | 0.0449 | -0.0165 | -0.0177 | 0.0304 | -0.0194 | -0.0389 | -0.0543 | 0.0255 | -0.148 | -0.159 | -0.189 | -0.293 | -0.27 | -0.311 | -0.385 | -0.508 | -0.0533 | 0.0114 | 0.0651 | 0.148 | 0.00838 | 0.0135 | 0.0456 | 0.221 | 0.511 | 0.544 | 0.565 | 0.555 | 0.516 | 0.511 | 0.53 | 0.525
COc1nc(C)cnc1NS(=O)(=O)c1cccnc1-c1ccc(-c2nnco2)cc1 [Zibotentan (ZD4054)] | -0.02 | -0.0119 | -0.0937 | -0.23 | -0.0348 | -0.00699 | -0.0784 | -0.143 | 0.00676 | -0.0294 | -0.0678 | -0.248 | -0.0338 | -0.0394 | -0.0583 | -0.115 | -0.0217 | 0.0145 | 0.00284 | 0.0711 | -0.0714 | 0.0154 | -0.0042 | -0.0452 | 0.387 | 0.514 | 0.537 | 0.542 | 0.388 | 0.485 | 0.494 | 0.461
COc1ccc(-c2ccc3c(N4CCOCC4)nc(N4C[C@@H](C)O[C@@H](C)C4)nc3n2)cc1CO | 0.119 | 0.133 | 0.0721 | 0.0015 | 0.602 | 0.481 | 0.389 | 0.407 | 0.0903 | 0.0995 | 0.0433 | -0.131 | 0.104 | 0.122 | 0.0472 | -0.0784 | 0.0319 | 0.069 | 0.0942 | 0.161 | 0.496 | 0.409 | 0.361 | 0.434 | 0.514 | 0.598 | 0.603 | 0.621 | 0.475 | 0.552 | 0.55 | 0.529
C[C@@H](Oc1cc(-c2cnn(C3CCNCC3)c2)cnc1N)c1c(Cl)ccc(F)c1Cl | 0.0921 | 0.0793 | 0.115 | -0.0753 | 0.154 | 0.193 | 0.301 | 0.419 | 0.00835 | 0.0307 | -0.0637 | -0.409 | -0.398 | -0.211 | -0.28 | -0.62 | 0.0291 | 0.0614 | 0.116 | 0.192 | 0.115 | 0.223 | 0.397 | 0.566 | 0.466 | 0.573 | 0.592 | 0.61 | 0.405 | 0.523 | 0.532 | 0.543
